From PubChem BioAssay AID1159580 (chemical genetic matrix, 2015)
Screen size: about 5,500 compounds; about 2,000 (36%) were called active. Another 18% or so got no clear call; they are omitted. Cut-off read from the data, not from the text of the source: active = normalized growth mostly below about 0.91 (no sharp cut-off); inconclusive = no clear call, values can overlap the other calls; inactive = mostly above about 0.92. Some of the results follow.

Experiment: chemical genetic growth profiling, strain panel (AID 1159580);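 note: tested at 20 µM; growth read once vehicle control cultures reached saturation at 30 °C; 1 = growth at the plate median or of vehicle wells; lower values mean less growth of the strain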
Conditions: growth OD

Measured: normalized growth

COc1cc([C@@H]2c3cc4c(c(O)c3C[C@H]3COC(=O)[C@@H]32)OCO4)cc(OC)c1OC
inactive: S. cerevisiae deletion strains, locus YJR043C, strain POL32, stronger effect = lower value 0.989 | S. cerevisiae deletion strains, locus YJR075W, strain HOC1, stronger effect = lower value 0.996 | S. cerevisiae deletion strains, locus YKL009W, strain mrt4, stronger effect = lower value 0.983 | S. cerevisiae deletion strains, locus YKL068W, stronger effect = lower value 0.979 | S. cerevisiae deletion strains, locus YKL085W, strain MDH1 (second series), stronger effect = lower value 0.973 | S. cerevisiae deletion strains, locus YKL085W, strain MDH1, stronger effect = lower value 0.973 | S. cerevisiae deletion strains, locus YKL160W, strain elf1, stronger effect = lower value 1 | S. cerevisiae deletion strains, locus YKL190W, strain CNB1, stronger effect = lower value 0.986 | S. cerevisiae deletion strains, locus YKR001C, strain vps1, stronger effect = lower value 1 | S. cerevisiae deletion strains, locus YKR026C, strain gcn3, stronger effect = lower value 0.985 | S. cerevisiae deletion strains, locus YKR091W, strain srl3, stronger effect = lower value 0.995 | S. cerevisiae deletion strains, locus YLL001W, strain dnm1, stronger effect = lower value 0.991 | S. cerevisiae deletion strains, locus YLL026W, stronger effect = lower value 0.993 | S. cerevisiae deletion strains, locus YLL041C, strain sdh2, stronger effect = lower value 0.99 | S. cerevisiae deletion strains, locus YLR027C, strain aat2, stronger effect = lower value 0.974 | S. cerevisiae deletion strains, locus YLR039C, strain RIC1, stronger effect = lower value 0.921 | S. cerevisiae deletion strains, locus YLR058C, strain SHM2, stronger effect = lower value 0.982 | S. cerevisiae deletion strains, locus YLR102C, strain apc9, stronger effect = lower value 0.976 | S. cerevisiae deletion strains, locus YLR221C, strain rsa3, stronger effect = lower value 0.959 | S. cerevisiae deletion strains, locus YLR258W, strain gsy2, stronger effect = lower value 1.01 | S. cerevisiae deletion strains, locus YLR262C, strain YPT6 (second series), stronger effect = lower value 0.989 | S. cerevisiae deletion strains, locus YLR262C, strain YPT6, stronger effect = lower value 0.907 | S. cerevisiae deletion strains, locus YLR268W, strain sec22, stronger effect = lower value 1.01 | S. cerevisiae deletion strains, locus YLR320W, strain mms22, stronger effect = lower value 0.963 | S. cerevisiae deletion strains, locus YLR330W, strain CHS5, stronger effect = lower value 0.981 | S. cerevisiae deletion strains, locus YLR342W, strain FKS1 (second series), stronger effect = lower value 0.971 | S. cerevisiae deletion strains, locus YLR342W, strain FKS1, stronger effect = lower value 0.983 | S. cerevisiae deletion strains, locus YLR357W, strain rsc2, stronger effect = lower value 0.999 | S. cerevisiae deletion strains, locus YLR370C, strain arc18, stronger effect = lower value 1 | S. cerevisiae deletion strains, locus YLR371W, strain rom2, stronger effect = lower value 0.946 | S. cerevisiae deletion strains, locus YLR384C, strain iki3, stronger effect = lower value 0.98 | S. cerevisiae deletion strains, locus YLR418C, strain cdc73, stronger effect = lower value 1.01 | S. cerevisiae deletion strains, locus YML016C, strain PPZ1, stronger effect = lower value 0.992 | S. cerevisiae deletion strains, locus YML032C, strain rad52, stronger effect = lower value 0.991 | S. cerevisiae deletion strains, locus YML120C, strain ndi1, stronger effect = lower value 0.998 | S. cerevisiae deletion strains, locus YML124C, strain tub3, stronger effect = lower value 0.988 | S. cerevisiae deletion strains, locus YMR058W, strain fet3, stronger effect = lower value 0.999 | S. cerevisiae deletion strains, locus YMR078C, strain ctf18, stronger effect = lower value 0.995 | S. cerevisiae deletion strains, locus YMR125W, strain sto1, stronger effect = lower value 0.986 | S. cerevisiae deletion strains, locus YMR129W, stronger effect = lower value 0.984 | S. cerevisiae deletion strains, locus YMR205C, strain PFK2, stronger effect = lower value 0.982 | S. cerevisiae deletion strains, locus YMR223W, strain ubp8, stronger effect = lower value 0.987 | S. cerevisiae deletion strains, locus YMR231W, strain pep5, stronger effect = lower value 0.991 | S. cerevisiae deletion strains, locus YMR263W, strain SAP30, stronger effect = lower value 1 | S. cerevisiae deletion strains, locus YMR307W, strain GAS1, stronger effect = lower value 1.02 | S. cerevisiae deletion strains, locus YNL067W, strain RPL9B, stronger effect = lower value 1.02 | S. cerevisiae deletion strains, locus YNL071W, strain lat1, stronger effect = lower value 1.01 | S. cerevisiae deletion strains, locus YNL128W, strain TEP1, stronger effect = lower value 0.989 | S. cerevisiae deletion strains, locus YNL153C, strain GIM3, stronger effect = lower value 1.03 | S. cerevisiae deletion strains, locus YNL209W, strain ssb2, stronger effect = lower value 1 | S. cerevisiae deletion strains, locus YNL233W, strain BNI4, stronger effect = lower value 1.04 | S. cerevisiae deletion strains, locus YNL248C, strain rpa49, stronger effect = lower value 0.984 | S. cerevisiae deletion strains, locus YNL250W, strain rad50, stronger effect = lower value 0.955 | S. cerevisiae deletion strains, locus YNL271C, strain bni1, stronger effect = lower value 0.973 | S. cerevisiae deletion strains, locus YNL298W, strain CLA4, stronger effect = lower value 0.976 | S. cerevisiae deletion strains, locus YNL307C, strain MCK1, stronger effect = lower value 0.992 | S. cerevisiae deletion strains, locus YNL322C, strain KRE1 (second series), stronger effect = lower value 1 | S. cerevisiae deletion strains, locus YNL322C, strain KRE1, stronger effect = lower value 0.979 | S. cerevisiae deletion strains, locus YNR049C, strain mso1, stronger effect = lower value 0.986 | S. cerevisiae deletion strains, locus YNR052C, strain pop2, stronger effect = lower value 0.975 | S. cerevisiae deletion strains, locus YOL006C, strain TOP1, stronger effect = lower value 1.08 | S. cerevisiae deletion strains, locus YOL012C, strain htz1 0.866 | S. cerevisiae deletion strains, locus YOL147C, strain pex11, stronger effect = lower value 0.985 | S. cerevisiae deletion strains, locus YOR001W, strain rrp6, stronger effect = lower value 0.957 | S. cerevisiae deletion strains, locus YOR061W, strain CKA2, stronger effect = lower value 0.986 | S. cerevisiae deletion strains, locus YOR069W, strain VPS5, stronger effect = lower value 0.992 | S. cerevisiae deletion strains, locus YOR070C, strain gyp1, stronger effect = lower value 0.987 | S. cerevisiae deletion strains, locus YOR080W, strain dia2, stronger effect = lower value 0.98 | S. cerevisiae deletion strains, locus YOR083W, strain WHI5, stronger effect = lower value 1.01 | S. cerevisiae deletion strains, locus YOR106W, strain vam3, stronger effect = lower value 1 | S. cerevisiae deletion strains, locus YOR136W, strain idh2, stronger effect = lower value 0.984 | S. cerevisiae deletion strains, locus YOR144C, strain elg1, stronger effect = lower value 0.984 | S. cerevisiae deletion strains, locus YOR184W, strain ser1, stronger effect = lower value 0.973 | S. cerevisiae deletion strains, locus YOR265W, strain rbl2, stronger effect = lower value 0.992 | S. cerevisiae deletion strains, locus YOR270C, strain vph1, stronger effect = lower value 0.98 | S. cerevisiae deletion strains, locus YOR290C, strain snf2, stronger effect = lower value 0.987 | S. cerevisiae deletion strains, locus YOR316C, strain cot1, stronger effect = lower value 0.983 | S. cerevisiae deletion strains, locus YPL051W, strain arl3, stronger effect = lower value 0.965 | S. cerevisiae deletion strains, locus YPL055C, strain LGE1, stronger effect = lower value 1.03 | S. cerevisiae deletion strains, locus YPL078C, strain atp4, stronger effect = lower value 1.01 | S. cerevisiae deletion strains, locus YPL106C, strain sse1, stronger effect = lower value 0.987 | S. cerevisiae deletion strains, locus YPL240C, strain hsp82, stronger effect = lower value 0.992 | S. cerevisiae deletion strains, locus YPL241C, strain CIN2, stronger effect = lower value 0.987 | S. cerevisiae deletion strains, locus YPR119W, strain clb2, stronger effect = lower value 0.979 | S. cerevisiae deletion strains, locus YPR141C, strain kar3, stronger effect = lower value 0.979 | S. cerevisiae deletion strains, locus YPR163C, strain tif3, stronger effect = lower value 0.97 | S. cerevisiae deletion strains, locus YPR167C, strain met16, stronger effect = lower value 0.971 | S. cerevisiae deletion strains, strain wtn01, stronger effect = lower value 1 | S. cerevisiae strains, strain wild type, stronger effect = lower value 0.99
